CYP2C9 inh = blocks human cytochrome P450 2C9 | P11712 | CYP2C9 Supersomes, luciferin-H conversion, luminescence | inhibition, % at 5 µM | 20% of 96,000 active | AID 777;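 active means blocking of liver enzyme CYP2C9 beyond about 50% at 5 µM, limit read from the data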
CYP2C9 act = CYP2C9 (human) activation | P11712 | AID 1024 | recombinant CYP2C9, luciferin-H conversion, luminescence; hits give high values; factor 1 = untreated enzyme, 0 = blocked | activation factor at 5 µM | 1.4% of 96,000 active;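 active means activation factor of 2 or more for CYP2C9 at a 5 µM dose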
CYP2C19 inhib = blocks human cytochrome P450 2C19. P33261. CYP2C19 Supersomes, luciferin-H EGE luminescence, 30 min. inhibition, % at 5 µM. 21% of 96,000 active. AID 778;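 active means CYP2C19 inhibition above a set limit at 5 µM in the primary screen, cut at about 50% in these data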
PLK1 inh = blocks human PLK1 kinase activity | 0.53% of 97,000 active | recombinant PLK1 kinase, TR-FRET peptide phosphorylation | AID 619 | P53350 | inhibition, % at 10 µM;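 active means inhibition of 50% or more in the single-concentration screen; inactive means inhibition below 50%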
Target sequence (P53350 whole entry, looked up): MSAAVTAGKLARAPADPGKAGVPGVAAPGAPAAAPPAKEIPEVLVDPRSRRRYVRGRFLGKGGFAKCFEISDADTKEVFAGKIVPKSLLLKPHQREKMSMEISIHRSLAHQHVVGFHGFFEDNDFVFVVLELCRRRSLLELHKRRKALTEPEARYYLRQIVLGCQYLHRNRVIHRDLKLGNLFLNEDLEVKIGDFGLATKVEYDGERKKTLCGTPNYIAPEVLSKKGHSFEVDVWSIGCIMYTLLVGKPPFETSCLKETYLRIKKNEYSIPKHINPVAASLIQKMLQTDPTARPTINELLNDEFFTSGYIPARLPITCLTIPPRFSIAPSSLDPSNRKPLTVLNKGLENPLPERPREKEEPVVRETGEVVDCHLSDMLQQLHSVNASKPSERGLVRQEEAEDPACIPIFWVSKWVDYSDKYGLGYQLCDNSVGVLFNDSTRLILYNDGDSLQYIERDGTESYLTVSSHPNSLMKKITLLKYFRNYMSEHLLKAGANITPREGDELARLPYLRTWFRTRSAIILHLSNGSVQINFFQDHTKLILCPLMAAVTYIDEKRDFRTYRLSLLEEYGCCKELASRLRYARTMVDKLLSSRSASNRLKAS
CYP2C19 act = cytochrome P450 2C19 (human) activation; P33261; recombinant CYP2C19, luciferin-H EGE luminescence; hits give high values; 0 = fully inhibited enzyme, 1 = untreated enzyme; activation factor at 5 µM; 96,000 tested, under 10 active; AID 1025;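 active means activation factor of at least 2 at 5 µM in the primary screen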
PLK1 PBD inh = inhibitors of human Plk1 polo box domain binding; P53350; Plk1 PBD phosphopeptide binding, fluorescence polarization; inhibition, %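 (tested at about 20 µM)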; 0.13% of 97,000 active; AID 693; in the data active means inhibition above about 34%, passing the limit was not always enough
Numbers stand for hits. Compounds with a hit are over-represented: about 28% of the library has one in this group of screens.

Screening COc1ccc(-n2c(Cc3cccn3C)nnc2SCC(=O)Nc2nc(C)cs2)cc1 returned CYP2C9 inh inactive, CYP2C9 act inactive, CYP2C19 inhib inactive and CYP2C19 act inactive.
`O=C(NCc1cccnc1)c1cc(-c2ccccc2)on1` gave CYP2C9 inh inactive, CYP2C9 act inactive, CYP2C19 inhib inactive, PLK1 inh inactive, CYP2C19 act inactive and PLK1 PBD inh inactive.
O=C1OCCC1Sc1nnnn1-c1ccccc1 (stereo not given) was read as CYP2C9 inh inactive, CYP2C9 act inactive, CYP2C19 inhib 88, PLK1 inh inactive, CYP2C19 act inactive and PLK1 PBD inh inactive.
For Cc1ccc(O)c(-c2cc3ccccc3[nH]2)c1 the results were CYP2C9 inh 80, CYP2C9 act inactive, CYP2C19 inhib 54, PLK1 inh inactive, CYP2C19 act inactive and PLK1 PBD inh inactive.
`COc1ccc2c3c(c(=O)oc2c1OCC(N)=O)CCCC3` gave CYP2C9 inh inactive, CYP2C9 act 2.5, CYP2C19 inhib inactive, PLK1 inh inactive, CYP2C19 act inactive and PLK1 PBD inh inactive.
CCOC(=O)CSc1n[nH]c(-c2cccnc2)n1 was read as CYP2C9 inh inactive, CYP2C9 act inactive, CYP2C19 inhib inactive, PLK1 inh inactive, CYP2C19 act inactive and PLK1 PBD inh inactive.
`CCOC(=O)N1CCN(c2cc(=O)n(Cc3ccc(F)cc3)c(=O)[nH]2)CC1` gave PLK1 inh inactive and PLK1 PBD inh inactive.
For CC1CCCC(NC(=O)c2cn(C)c3ccc(S(=O)(=O)N4CCCC4)cc3c2=O)C1C (stereo not given) the results were CYP2C9 inh 73, CYP2C9 act inactive, CYP2C19 inhib inactive and CYP2C19 act inactive.
For COC(=O)C1CCN(C(=O)COC(=O)CC(NC(C)=O)c2ccccc2)CC1 (stereo not given) the results were CYP2C9 inh inactive, CYP2C9 act inactive, CYP2C19 inhib inactive, PLK1 inh inactive, CYP2C19 act inactive and PLK1 PBD inh inactive.
O=C(NCCc1c[nH]c2ccccc12)Nc1ccccc1 was read as CYP2C9 inh inactive, CYP2C9 act inactive, CYP2C19 inhib 91, PLK1 inh inactive, CYP2C19 act inactive and PLK1 PBD inh inactive.
Screening COC(=O)C1CCN(Cc2ccc(C)cc2)CC1 returned CYP2C9 inh inactive, CYP2C9 act inactive, CYP2C19 inhib 85, PLK1 inh inactive, CYP2C19 act inactive and PLK1 PBD inh inactive.
Screening O=[N+]([O-])c1cccnc1N1CCC(c2cc(-c3cccc(C(F)(F)F)c3)n[nH]2)CC1 returned CYP2C9 inh 98, CYP2C9 act inactive, CYP2C19 inhib 67, PLK1 inh inactive, CYP2C19 act inactive and PLK1 PBD inh inactive.
`O=C(CCCc1ccccc1)N1CCc2ccccc21` gave CYP2C9 inh 59.1, CYP2C9 act inactive, CYP2C19 inhib 77.5, PLK1 inh inactive, CYP2C19 act inactive and PLK1 PBD inh inactive.
COc1cccc(CC(=O)Nn2c(C)nc3ccccc3c2=O)c1 was read as CYP2C9 inh 87, CYP2C9 act inactive, CYP2C19 inhib inactive, PLK1 inh inactive, CYP2C19 act inactive and PLK1 PBD inh inactive.
`COc1cc(-c2nc3n(n2)C(c2cccc(OC)c2OC)C2=C(CCCC2=O)N3)cc(OC)c1OC` (stereo not given) gave CYP2C9 inh inactive, CYP2C9 act inactive, CYP2C19 inhib inactive, PLK1 inh inactive, CYP2C19 act inactive and PLK1 PBD inh inactive.
O=C(NC1CCCCC1)/C(=N\O)c1ccccn1 was read as CYP2C9 inh inactive, CYP2C9 act inactive, CYP2C19 inhib inactive, PLK1 inh inactive, CYP2C19 act inactive and PLK1 PBD inh inactive.
For COc1ccc(C2/C(=C(\O)c3ccc4c(c3)OCCO4)C(=O)C(=O)N2CCCN(C)C)c(OC)c1 (stereo not given) the results were CYP2C9 inh inactive, CYP2C9 act inactive, CYP2C19 inhib inactive and CYP2C19 act inactive.
`CCOc1ccc(C(=O)NCc2ccccn2)cc1` gave CYP2C9 inh inactive, CYP2C9 act inactive, CYP2C19 inhib inactive and CYP2C19 act inactive.
COc1ccc(S(=O)(=O)Cc2ccc(C(=O)NCc3ccco3)o2)cc1 was read as CYP2C9 inh inactive, CYP2C9 act inactive, CYP2C19 inhib inactive, PLK1 inh inactive, CYP2C19 act inactive and PLK1 PBD inh inactive.
COC(=O)CNc1nc(-c2ccncc2)nc2ccccc12 was read as CYP2C9 inh 84, CYP2C9 act inactive, CYP2C19 inhib 56, PLK1 inh inactive, CYP2C19 act inactive and PLK1 PBD inh inactive.
`Cc1ccc(Cl)cc1NC(=O)COC(=O)C1CCCC1` gave CYP2C9 inh inactive, CYP2C9 act inactive, CYP2C19 inhib 96 and CYP2C19 act inactive.
For CC12C(=O)N(CCC(=O)O)C(=O)C1C1C=CC2C1 (stereo not given) the results were CYP2C9 inh inactive, CYP2C9 act inactive, CYP2C19 inhib inactive, PLK1 inh inactive, CYP2C19 act inactive and PLK1 PBD inh inactive.
`c1ccc(C(c2nnnn2C2CCCC2)N2CCN(c3nc4ccccc4s3)CC2)cc1` (stereo not given) gave PLK1 inh inactive and PLK1 PBD inh inactive.
`CCN(C(=O)c1cccs1)c1nnc(-c2ccncc2)s1` gave CYP2C9 inh 71.2, CYP2C9 act inactive, CYP2C19 inhib 100.0, PLK1 inh inactive, CYP2C19 act inactive and PLK1 PBD inh inactive.
For CCOC(=O)c1ccc(COC(=O)c2ccc3c(c2)-c2ccccc2C3=O)cc1 the results were CYP2C9 inh inactive, CYP2C9 act inactive, CYP2C19 inhib inactive, PLK1 inh inactive, CYP2C19 act inactive and PLK1 PBD inh inactive.
Screening CCn1nnnc1SCC(=O)N1CCc2ccccc21 returned PLK1 inh inactive and PLK1 PBD inh inactive.
Screening CN(CC(=O)Nc1nccs1)S(=O)(=O)c1ccc(F)cc1 returned CYP2C9 inh inactive, CYP2C9 act inactive, CYP2C19 inhib 67, PLK1 inh 53, CYP2C19 act inactive and PLK1 PBD inh inactive.
`Cc1c(NC(=O)Cn2cnc3c(=O)n(C)c(=O)n(C)c32)cccc1-c1nc2ccccc2o1` gave PLK1 inh inactive and PLK1 PBD inh inactive.
COC(=O)c1ccccc1NC(=O)CSc1nc2ccccc2c(=O)[nH]1 was read as CYP2C9 inh 59, CYP2C9 act inactive, CYP2C19 inhib inactive, PLK1 inh inactive, CYP2C19 act inactive and PLK1 PBD inh inactive.
`CCN1C(=C2C(=O)c3ccccc3C2=O)C=Cc2ccccc21` gave CYP2C9 inh inactive, CYP2C9 act inactive, CYP2C19 inhib inactive, PLK1 inh inactive, CYP2C19 act inactive and PLK1 PBD inh inactive.
For CCOCCCNC(=O)C(NC(=O)CC1NC(=O)NC1=O)c1ccc(Cl)cc1 (stereo not given) the results were CYP2C9 inh inactive, CYP2C9 act inactive, CYP2C19 inhib inactive, PLK1 inh inactive, CYP2C19 act inactive and PLK1 PBD inh inactive.
